From PubChem BioAssay AID651821 (The Scripps Research Institute Molecular Screening Center, 2012) come the findings set out here.

Out of some 370,000 compounds screened, about 4,700 (1.3%) were called active. What follows is part of a selection rich in actives, with near analogues and random picks from the rest. Unmarked numbers belong to inactive results.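 The calls were made as follows: active = inhibition above the plate cutoff, the mean of all test compounds on that plate plus 3 SD (cut at about 35% in these data); inactive = the rest.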

This test is described as follows: small molecules binding CAG repeat RNA – biochemical, fluorescence, primary screen (AID 651821).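 Also: 0% = DMSO alone and 100% = 100 µM mitoxantrone as full dye displacement; higher means more dye released from RNA so lower well fluorescence.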 As to conditions: r(CAG) RNA repeat, TO-PRO-1 dye displacement fluorescence; at 3 µM; hits give high values.
As usually defined, the inhibition is the change of the read-out against control, counted positive when it falls. Regarding `Cc1cc(OCCCC(=O)Nc2cc(S(=O)(=O)N3CCOCC3)ccc2N2CCOCC2)ccc1Cl`, the inhibition is 2.46%.

As for `CCC(C)[C@@H](C(=O)OC)N(CCc1cn(Cc2ccccc2)nn1)S(=O)(=O)c1ccccc1Br` (some centres not stated), the inhibition was 2.88%. Under `COC(=O)Cc1csc(/N=C/c2c(O)n(-c3cccc(C(F)(F)F)c3)c(=O)c3ccccc23)n1` stands -0.9%; under `CCCCc1ccc(S(=O)(=O)NC(=O)C2(C)CCN2C(=O)c2ccccc2)cc1` (configuration not stated), 32.5%. For `CC(C)(C)C1C/C(=C/c2ccco2)C(=O)/C(=C/c2ccco2)C1` (configuration not stated) the value was 44.8% (active); for `CC(C)(C)C(c1nc2ccccc2[nH]1)n1c(Cc2csc3ccccc23)nc2ccccc21` (configuration not stated), 6.22%; for `C[C@H](C(=O)N(C)c1ccccc1)[C@@H](O)c1ccc(Cl)cc1`, -1.76%. With `O=C(NCc1ccccc1)[C@@H]1CCCN1C(=O)[C@@H](NS(=O)(=O)c1ccc(F)cc1F)C1CCCCC1`, the inhibition was -1.8%. For `CC1(OC(=O)C2CCCC2)C(=O)C=C2C=C(c3ccc(C#N)cc3)OC=C2C1=O` (configuration not stated) the value was 50.7% (active); for `CCOc1ccc(C(=O)NC2CCN(CC(=O)NCc3cccs3)CC2)cc1`, -7.65%; for `Cc1ccc(NC(=O)Cc2cccc(F)c2)c(S(=O)(=O)N2CCOCC2)c1`, -0.87%. For `COCCCNC(=O)C[C@H]1C[C@@]2(C(=O)OC)C(=C[C@H](C(C)(C)C)O[C@@H]2C)N(Cc2ccc(Cl)cc2Cl)C1=O` the value was 1.45%. As to `CC(C)OC(=O)c1ccc(COc2ccc3ccc(=O)oc3c2)o1`, the inhibition is -0.52%. Consider `O=C(c1cccnc1)N(c1cc2sc(=O)oc2c2ccccc12)S(=O)(=O)c1ccccc1`, for which the inhibition is 80.7% (active). Under `CCS(=O)(=O)c1ccc(C(=O)NC)c(Cl)c1Cl` stands -0.44%. For the compound `Cc1ccc(NC(=O)CCNC(=O)c2ccc([N+](=O)[O-])cc2)cc1S(=O)(=O)N1CCOCC1`, the inhibition is 1.24%. Under `COc1ccnc(C(=O)N2CCC(Oc3cccnc3)CC2)c1` stands 2.96%; under `Cc1cc(C(=O)Nc2ccc(C)c(S(=O)(=O)N3CCOCC3)c2)c2ccccc2n1`, 5.4%; under `O=[N+]([O-])c1cc(Cl)cc(/C=N/NC(=S)Nc2cc(S(=O)(=O)N3CCOCC3)ccc2Cl)c1O`, 37.7% (active). Under `COc1ccc(S[C@]2(C(=O)N(C)C)CC(=O)N(c3ccc(OC)cc3)[C@@H]2c2ccc(OC)cc2)cc1` stands 2.57%. Under `COC(=O)C1=C(C)N(Cc2cccc(C(F)(F)F)c2)C(=NCc2ccccc2)NC1c1ccccc1C(F)(F)F` (configuration not stated) stands 4.41%. Regarding `Cc1cc(C)c2oc(C(=O)Nc3ccc(S(=O)(=O)Nc4nccc(C)n4)cc3)cc(=O)c2c1`, the inhibition is 1.83%. Regarding `CCN1C(=O)N[C@@H]2C[C@H](C(=O)N3CCCC3)[C@H](C)[C@H](c3ccccc3)C[C@@H]21`, the inhibition is 1.47%. Under `Nc1nc2c(ncn2[C@@H]2O[C@H](C(=O)N[C@H](Cc3ccccc3)C(=O)NCC3CCCCC3)[C@@H](O)[C@H]2O)c(=O)[nH]1` stands 6.66%.

For the compound `CCOc1ccccc1NS(=O)(=O)c1c[nH]c(C(=O)OC)c1`, the inhibition was -0.7%. For the compound `CCOC(=O)C1CSCCS(=O)(=O)N1Cc1ccc(Cl)cc1` (configuration not stated), the inhibition was 1.28%. For `COC(=O)C1CN(Cc2ccc(F)cc2)CCS(=O)(=O)N1Cc1ccc(Cl)cc1` (configuration not stated) the value was 2.48%; for `Cc1ccc(C)c2c1cc(C)c1nnc(SCC(=O)Nc3cccc(C(=O)O)c3)n12`, 2.06%; for `Cc1sc(NC(=O)c2ccc3ncsc3c2)c(C(N)=O)c1C`, 35.7% (active).

On to `O=C(CSc1nc2sc3c(c2c(=O)n1-c1ccccc1)CCCC3)NN=Cc1ccc(OCc2ccccc2)cc1`, for which the inhibition was 7.65%.

For the compound `Cc1ccc(S(=O)(=O)N(C)CC(=O)NCCc2c[nH]c3ccccc23)cc1`, the inhibition was 0.8%. Under `CC(C)(C)OC(=O)NCCc1ccccc1/C=C/S(=O)(=O)NCc1ccc(F)cc1` stands 3.67%; under `COc1ccc(CNC(=O)CN(Cc2ccccc2Cl)C(=O)c2csnn2)cc1`, 3.39%; under `C[C@H](O)[C@@H]1CN2CCc3ccc(-c4ccc5c(c4)OCO5)cc3[C@@H]2C[C@@H]1N(C)C(=O)C1CCCCC1`, 6.89%. Under `O=C(Nc1cccc(F)c1)c1coc(=O)c(Br)c1` stands 1.62%; under `O=C(COC(=O)c1ccc(Oc2ccccc2)cc1)Nc1nnc(-c2ccccc2)o1`, 39.7% (active). Under `Cc1ccc(S(=O)(=O)N(Cc2ccccc2)c2ccccn2)cc1[N+](=O)[O-]` stands -3.84%. As to `CSCC[C@H](NC(=O)OC(C)(C)C)C(=O)N/N=C/c1cc2ccc(C)cc2nc1Cl`, the inhibition was 3.07%. Under `N#Cc1ccccc1CN1C(=O)S/C(=C/c2cccn2-c2cccc(C(=O)O)c2)C1=O` stands 58.4% (active).

For `CC(=O)Nc1ccc(S(=O)(=O)NCCc2ccccc2)cc1`, the inhibition was -3.69%. As to `CCOc1ccc(C(=O)Nc2ccc(S(=O)(=O)Nc3cc(C)on3)cc2)cc1`, the inhibition was 39.1% (active). For the compound `COc1ccc(NC(=O)CSc2nnnn2-c2cccc(OC)c2)cc1`, the inhibition was 1.33%. For `COc1ccc(-n2c(SCC(=O)Nc3ccc(C)c(Cl)c3)nc3ccccc3c2=O)cc1` the value was 16.1%.

With `Oc1c(Cl)cc(Cl)c(Cl)c1Cc1c(O)c(Cl)cc(Cl)c1Cl`, the inhibition was 94% (active). Consider `COC(=O)c1ccc(CN2C(=O)[C@]3(OCCC=C[C@H]3C)c3c(Br)cccc32)cc1`, for which the inhibition is 0.13%. Under `C=CCN1[C@H](CC(C)C)COc2cccc(N3CCCC3)c2S1(=O)=O` stands 8.14%; under `COc1ccc(Cl)cc1-n1c(=S)sc2c(=O)n(-c3ccc(F)cc3)c(SCC(=O)O)nc21`, 40.9% (active); under `O=C(/C=C/c1cc2c(cc1Br)OCO2)NCc1ccc(Cl)cc1`, 0.75%. Under `OC(c1ccccc1)(c1ccccc1)C1CCN(CCCOc2ccc(-c3ccsc3)cc2)CC1` stands 9.5%. Turning to `O=C(O)c1ccccc1-c1ccccc1C(=O)Nc1ccccc1Br`, the inhibition was 1.52%.

For the compound `CC(CCN1CCC(C(O)(c2ccccc2)c2ccccc2)CC1)Oc1ccc(Cl)cc1` (configuration not stated), the inhibition was 1.34%.

As for `COC(=O)c1c(-c2ccc(OC)cc2)c2c(c3c4cc(OC)ccc4n(S(=O)(=O)c4ccc(F)cc4)c13)C(=O)N(C)C2`, the inhibition was 14.1%.
